Compound activity deposited in PubChem by University of Kansas High Throughput Screening Laboratory.
Pf apPOL inh – Pf-apPOL inhibitors, biochemical, fluorescence | inhibition, % at 10 µM | AID 1794808, 2022 | 0.25% of 210,000 active | Recombinant Pf-apPOL, molecular beacon fluorescence, 1.5 h | Plasmodium falciparum apicoplast DNA polymerase (apPOL)
mHTT CaM bind – mutant huntingtin-calmodulin interaction inhibitors – biochemical, AlphaScreen, primary screen; AlphaScreen His-mHTT/GST-CaM binding, luminescence; inhibition, % at 15 µM; 3.6% of 190,000 active;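 also: 0% = both proteins with DMSO and 100% = one protein alone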
Target sequence (P42858 whole entry, looked up, stated change not applied): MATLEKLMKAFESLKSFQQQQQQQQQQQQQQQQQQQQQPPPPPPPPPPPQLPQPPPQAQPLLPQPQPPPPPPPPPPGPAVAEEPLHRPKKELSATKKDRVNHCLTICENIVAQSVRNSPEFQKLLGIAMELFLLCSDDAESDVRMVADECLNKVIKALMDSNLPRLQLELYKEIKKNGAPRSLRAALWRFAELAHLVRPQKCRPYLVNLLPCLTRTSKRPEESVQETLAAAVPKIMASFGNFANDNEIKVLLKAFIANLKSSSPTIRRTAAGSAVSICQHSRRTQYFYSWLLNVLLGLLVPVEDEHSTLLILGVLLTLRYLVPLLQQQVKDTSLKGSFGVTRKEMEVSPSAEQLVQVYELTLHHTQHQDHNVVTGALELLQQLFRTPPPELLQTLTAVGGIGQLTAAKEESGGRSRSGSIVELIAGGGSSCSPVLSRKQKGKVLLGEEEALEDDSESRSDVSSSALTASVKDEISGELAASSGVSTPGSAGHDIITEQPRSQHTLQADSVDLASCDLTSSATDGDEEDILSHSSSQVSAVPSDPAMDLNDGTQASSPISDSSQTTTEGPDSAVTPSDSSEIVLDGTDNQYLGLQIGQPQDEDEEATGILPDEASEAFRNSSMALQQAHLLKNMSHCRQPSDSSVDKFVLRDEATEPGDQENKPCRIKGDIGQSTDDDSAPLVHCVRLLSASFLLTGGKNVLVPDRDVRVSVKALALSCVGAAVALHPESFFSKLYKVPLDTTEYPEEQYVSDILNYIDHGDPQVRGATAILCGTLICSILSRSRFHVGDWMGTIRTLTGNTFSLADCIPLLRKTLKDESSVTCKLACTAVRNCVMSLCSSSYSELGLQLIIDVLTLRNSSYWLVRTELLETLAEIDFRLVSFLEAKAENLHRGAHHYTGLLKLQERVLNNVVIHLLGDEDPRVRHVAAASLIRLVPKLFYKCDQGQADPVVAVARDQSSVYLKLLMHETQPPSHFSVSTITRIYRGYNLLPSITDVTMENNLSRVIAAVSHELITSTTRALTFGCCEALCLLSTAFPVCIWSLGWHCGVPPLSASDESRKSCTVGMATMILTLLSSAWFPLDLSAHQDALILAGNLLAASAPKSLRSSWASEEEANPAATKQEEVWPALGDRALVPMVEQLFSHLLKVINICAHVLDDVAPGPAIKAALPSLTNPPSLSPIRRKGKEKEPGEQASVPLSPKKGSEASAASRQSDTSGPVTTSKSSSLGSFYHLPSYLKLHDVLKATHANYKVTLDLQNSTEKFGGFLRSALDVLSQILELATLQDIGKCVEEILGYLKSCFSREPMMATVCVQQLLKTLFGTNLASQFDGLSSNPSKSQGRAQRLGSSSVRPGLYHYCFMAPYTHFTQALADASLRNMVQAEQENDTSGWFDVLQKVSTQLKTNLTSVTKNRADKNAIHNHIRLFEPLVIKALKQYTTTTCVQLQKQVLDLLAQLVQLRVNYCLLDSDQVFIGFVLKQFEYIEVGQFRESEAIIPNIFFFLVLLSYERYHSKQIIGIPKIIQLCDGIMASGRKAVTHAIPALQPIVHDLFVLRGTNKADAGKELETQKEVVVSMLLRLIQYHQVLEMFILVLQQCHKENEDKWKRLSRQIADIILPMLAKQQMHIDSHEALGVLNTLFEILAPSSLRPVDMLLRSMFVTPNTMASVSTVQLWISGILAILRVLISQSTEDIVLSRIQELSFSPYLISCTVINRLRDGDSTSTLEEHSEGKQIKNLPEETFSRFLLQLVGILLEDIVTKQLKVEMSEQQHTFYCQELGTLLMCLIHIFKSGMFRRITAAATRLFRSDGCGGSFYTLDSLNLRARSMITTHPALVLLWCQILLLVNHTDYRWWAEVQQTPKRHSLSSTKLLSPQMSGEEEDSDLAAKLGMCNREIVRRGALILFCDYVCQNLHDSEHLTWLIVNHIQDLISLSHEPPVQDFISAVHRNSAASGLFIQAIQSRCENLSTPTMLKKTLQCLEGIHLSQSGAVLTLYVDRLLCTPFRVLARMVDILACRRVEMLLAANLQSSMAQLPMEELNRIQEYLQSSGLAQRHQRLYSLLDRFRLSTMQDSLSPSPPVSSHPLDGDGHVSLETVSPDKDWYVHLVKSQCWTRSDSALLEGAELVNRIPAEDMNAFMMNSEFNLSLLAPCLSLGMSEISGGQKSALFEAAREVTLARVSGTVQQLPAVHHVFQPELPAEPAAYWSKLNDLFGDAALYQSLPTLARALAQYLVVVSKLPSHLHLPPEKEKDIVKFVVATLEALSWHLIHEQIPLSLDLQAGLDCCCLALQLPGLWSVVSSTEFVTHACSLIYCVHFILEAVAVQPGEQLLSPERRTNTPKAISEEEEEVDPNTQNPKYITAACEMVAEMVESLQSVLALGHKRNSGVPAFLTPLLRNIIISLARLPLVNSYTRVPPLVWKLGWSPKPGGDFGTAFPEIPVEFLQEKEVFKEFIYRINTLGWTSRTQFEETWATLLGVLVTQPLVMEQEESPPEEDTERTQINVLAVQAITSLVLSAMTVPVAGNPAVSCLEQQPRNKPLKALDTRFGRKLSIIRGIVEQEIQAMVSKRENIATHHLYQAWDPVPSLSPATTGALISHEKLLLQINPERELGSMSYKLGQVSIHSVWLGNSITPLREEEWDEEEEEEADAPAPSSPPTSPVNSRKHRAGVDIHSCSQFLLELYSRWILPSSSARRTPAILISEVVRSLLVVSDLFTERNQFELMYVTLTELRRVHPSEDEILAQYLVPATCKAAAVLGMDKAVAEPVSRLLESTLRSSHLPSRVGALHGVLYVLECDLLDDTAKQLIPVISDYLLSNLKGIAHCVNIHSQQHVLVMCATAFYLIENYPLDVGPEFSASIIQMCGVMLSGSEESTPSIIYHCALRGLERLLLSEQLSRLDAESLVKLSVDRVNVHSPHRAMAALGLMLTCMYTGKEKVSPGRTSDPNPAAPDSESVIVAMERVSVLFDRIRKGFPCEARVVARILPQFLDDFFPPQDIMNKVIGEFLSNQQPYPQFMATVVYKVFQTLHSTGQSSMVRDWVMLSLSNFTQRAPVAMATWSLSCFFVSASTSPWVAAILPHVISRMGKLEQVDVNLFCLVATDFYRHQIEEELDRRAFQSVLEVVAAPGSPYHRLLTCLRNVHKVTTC
* = called active by the depositor; ! = a repeat was not active. Only a selection was taken, and hits are over-represented in it overall. Rule as the data show it: active = inhibition above about 50%; inactive = the rest.

Results for CCN1C=C(Cc2ccc(F)cc2)C2=C(C1)C(c1ccc(F)cc1)C(C#N)=C(N)O2 (centres undefined) ?
Pf apPOL inh: -14; mHTT CaM bind: 85*

What do the screens show for `CN(C)c1ccc(C(=O)N2CCC(CCOc3cccc(F)c3)CC2)cc1`?
Pf apPOL inh: -4; mHTT CaM bind: 15

How did CCOc1c(O)ccc(/C=C2\C(=O)Nc3ccc(Br)cc32)c1[N+](=O)[O-] do in these assays?
Pf apPOL inh: -23; mHTT CaM bind: 94*

What do the screens show for `CCCN1CCn2cc(C(=O)NCc3cc(F)ccc3F)nc2C1`?
Pf apPOL inh: -5; mHTT CaM bind: 22

What do the screens show for `Oc1ccc2ccccc2c1N=Nc1ccccc1OC(F)(F)F`?
Pf apPOL inh: -116

Results for O=C(Cc1cccs1)N1CCCC(c2ccnc(Nc3ccc(F)cc3)n2)C1 (centres undefined) ?
Pf apPOL inh: -2; mHTT CaM bind: 53*

How did Cc1ccc(-c2noc(C3CCCN3S(=O)(=O)c3c(C)c(C)cc(C)c3C)n2)cc1 (centres undefined) do in these assays?
Pf apPOL inh: 1; mHTT CaM bind: -24

What do the screens show for `CCn1cc(NC(=O)N2CCC(C(N)=O)CC2)c2ccccc21`?
Pf apPOL inh: -3; mHTT CaM bind: -6

Results for O=C(/C=C/c1ccc(-c2ccc([N+](=O)[O-])cc2)o1)c1ccco1 ?
Pf apPOL inh: 8; mHTT CaM bind: 13

What do the screens show for `Cc1ccc(-c2nc3ccccn3c2NC(=O)C(C)(C)CCl)cc1`?
Pf apPOL inh: -4; mHTT CaM bind: 12

How did Cc1ccc(-n2c(SCc3ccccc3)nc3[nH]ncc3c2=O)cc1 do in these assays?
Pf apPOL inh: -17; mHTT CaM bind: 20

Results for c1ccc(-c2nc(-c3ccco3)[nH]c2-c2ccccc2)cc1 ?
Pf apPOL inh: 9

Results for O=C(CCCCCN1C(=O)c2cccc([N+](=O)[O-])c2C1=O)Nc1ccccc1Cl ?
Pf apPOL inh: -7; mHTT CaM bind: 1

How did c1cncc(-c2noc(C3CCCCN3Cc3ccco3)n2)c1 (centres undefined) do in these assays?
Pf apPOL inh: 2; mHTT CaM bind: 4

Results for CN1CCN(Cc2ccc3c(c2)Cc2ccccc2-3)CC1 ?
Pf apPOL inh: 1; mHTT CaM bind: 1

What do the screens show for `Cc1ccc(C)c(N2CCN(c3ncnc4c3nc3n4CCCC3)CC2)c1`?
Pf apPOL inh: -3; mHTT CaM bind: 19

Results for Cn1cc2c3c(cccc31)CN(C(=O)c1ccc(Br)cc1)CC2 ?
Pf apPOL inh: -5; mHTT CaM bind: 54*

Results for CCS(=O)(=O)CCSc1nc(C)cc(C)n1 ?
Pf apPOL inh: 51*; mHTT CaM bind: 17

Results for COc1ccc(C(CC(=O)N2CCCC2)c2c(O)cc(OC)cc2OC)cc1 (centres undefined) ?
Pf apPOL inh: 1; mHTT CaM bind: 10

Results for COc1cccc(N2C=C(C(=O)N3CCCC3)S(=O)(=O)c3ccccc32)c1 ?
Pf apPOL inh: -2; mHTT CaM bind: 8

Results for Cc1ccc(Sc2c(C)n[nH]c2C)cc1 ?
Pf apPOL inh: 1; mHTT CaM bind: -16

What do the screens show for `O=C(CSc1nnc(-c2ccco2)c(-c2ccco2)n1)Nc1ccc(Cl)cc1`?
Pf apPOL inh: 1; mHTT CaM bind: 99*

How did COc1ccccc1C1CC(c2ccc(Br)cc2)=NN1C(=O)CCC(=O)O (centres undefined) do in these assays?
Pf apPOL inh: -1; mHTT CaM bind: 10

Results for CC(C)CC(=O)Nc1ccc2c(c1)CC(C(=O)NCc1ccc(F)cc1)CO2 (centres undefined) ?
Pf apPOL inh: -3; mHTT CaM bind: -3

How did Oc1ccc2c(c1)c(-c1ccccc1)nn2-c1ccccc1 do in these assays?
Pf apPOL inh: -3; mHTT CaM bind: 55*

What do the screens show for `COc1cccc(N2CCN(c3nc(C(=O)N4CCCCCC4)cs3)CC2)c1`?
Pf apPOL inh: -1; mHTT CaM bind: 22

What do the screens show for `O=C1NC(c2cccs2)Nc2sc3c(c21)CCCC3` (centres undefined)?
Pf apPOL inh: -2; mHTT CaM bind: 7

How did CCc1nc(-c2ccccc2O)n(-c2ccccc2)n1 do in these assays?
Pf apPOL inh: -8; mHTT CaM bind: 2

Results for C=CCc1c(C)nc2nc(SCC(=O)Nc3cccc(Cl)c3)nn2c1C ?
Pf apPOL inh: -7; mHTT CaM bind: 31
